Bioassay records deposited in PubChem BioAssay by National Center for Advancing Translational Sciences (NCATS).
Only some compounds are listed: those with a hit (about 6.7% of all), similar ones and a draw of the others.
PINK1 modulator: changes PINK1 expression; PINK1 immunofluorescence, high-content cytometry, 24 h; Potency, µM (highest dose often 76.6 µM), hits mostly activators; 0.2% of 410,000 active; active = well fitted activation curve with a large enough effect; inconclusive = small, poorly fitted or top-dose-only effect; cell line not stated here; note: nearly all actives have a fitted effect of over 65% in size
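Stable cell line treated 24 h with compounds at 5 concentrations (CCCP controls), then fixed and immunostained for PINK1 plus nuclear and cell stains; PINK1 immunofluorescence quantified by laser-scanning microplate cytometry.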
MCF10A rerep: DNA re-replication induction in MCF 10a cells. MCF 10A DNA re-replication, Hoechst nuclear intensity, 48 h. Potency, µM (titrated, usually from 46.1 µM), usual class: activators. 2.9% of 350,000 active; note: nearly all actives have a fitted effect of over 50% in size
KB-3-1 cytotox: KB-3-1 parental cell cytotoxicity. KB-3-1 viability, CellTiter-Glo ATP luminescence, 72 h. AID 1347075. Potency, µM (titrated, usually from 46.1 µM), usual class: cytotoxic. 1.4% of 400,000 active; note: nearly all actives have a fitted effect of over 60% in size
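Viability of parental KB-3-1 cells, measured by CellTiter-Glo luminescence, followed a 72 h incubation at 37 °C with pinned compounds in phenol-red-free DMEM containing 10% FBS.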
SW480 rerep: inducers of DNA re-replication in SW480 colon cancer cells; SW480 DNA re-replication, Hoechst DNA content imaging, 48 h; 1.8% of 340,000 active; AID 624297; Potency, µM (titrated, usually from 46.1 µM), most hits filed as activators; note: nearly all actives have a fitted effect of over 55% in size
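First, 250 cells per well were seeded. Next, compound or vehicle (23 nL) was pinned in, plates sat 48 hr at 37 C. Finally Hoechst was added for 40 min before fluorescence scanning.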
KB-V1 MDR tox: kills drug-selected multidrug resistant KB-V1 cells | KB-V1 MDR cells viability, CellTiter-Glo, 72 h | Potency, µM (doses to about 46.1 µM), usual class: cytotoxic | 3.4% of 400,000 active; note: nearly all actives have a fitted effect of over 60% in size
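KB-V1 MDR subline cells in DMEM (phenol-red free, 10% FBS) exposed to compounds in qHTS concentration series for 72 h at 37 degrees C. Viability read by CellTiter-Glo luminescence; concentration-effect curves fitted after normalization and correction.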
Numbers stand for hits; [ ] = another dose, or the depositor's remark. Unless noted, calls come from the whole dose curve; as a rule, active = well fitted curve in the direction sought with a large enough effect; inconclusive = small, poorly fitted or top-dose-only effect, or another doubt; inactive = no such curve, though single readings can be large; an effect the other way counts as inactive or inconclusive.

For O=C(O)c1ccc(N=Nc2c(O)ccc3ncccc23)cc1 the results were PINK1 modulator inconclusive, MCF10A rerep inactive, KB-3-1 cytotox inconclusive, SW480 rerep 14.6µM and KB-V1 MDR tox inconclusive.
Screening COc1ccc(C(O)P(=O)(OC(C)C)c2ccc(N(C)C)cc2)c(OC)c1 (stereo not drawn) returned PINK1 modulator inactive, MCF10A rerep inactive, KB-3-1 cytotox inactive, SW480 rerep inactive and KB-V1 MDR tox inactive.
CSc1nc(C)c(C(=O)Nc2ccccc2)c(-c2ccco2)c1C#N was read as PINK1 modulator inactive, MCF10A rerep inactive, KB-3-1 cytotox inactive, SW480 rerep inactive and KB-V1 MDR tox inactive.
`O=C(N/N=C\c1ccc(Cl)s1)c1ccc(Cn2cccn2)o1` gave PINK1 modulator inactive, MCF10A rerep inactive, KB-3-1 cytotox inconclusive, SW480 rerep inactive and KB-V1 MDR tox inactive.
Screening CCCC(=O)N1CCN(c2nc3ccc(Cl)cc3s2)CC1 returned PINK1 modulator inactive, MCF10A rerep inconclusive, KB-3-1 cytotox 18µM, SW480 rerep inactive and KB-V1 MDR tox inconclusive.
`COc1ccc(C2SCCN2C(=S)Nc2cccc(Cl)c2)cc1` (stereo not drawn) gave PINK1 modulator inconclusive, MCF10A rerep inactive, KB-3-1 cytotox inconclusive, SW480 rerep inactive and KB-V1 MDR tox 7.3µM.
COc1ccc(N2CCN(c3oc(-c4ccco4)nc3C#N)CC2)cc1 was read as PINK1 modulator inactive, MCF10A rerep inactive, KB-3-1 cytotox inconclusive, SW480 rerep inactive and KB-V1 MDR tox 14.6µM.
Screening Nc1nc(Nc2cccc(Cl)c2)sc1C(=O)c1ccc(F)cc1 returned PINK1 modulator inactive, KB-3-1 cytotox inactive and KB-V1 MDR tox inactive.
For COc1cc(OC)c2c(-c3cccc(-c4ccc(OC)c(OC)c4)c3)cc(=O)oc2c1 the results were PINK1 modulator inactive, MCF10A rerep 1.3µM, KB-3-1 cytotox inactive, SW480 rerep 2.1µM and KB-V1 MDR tox inactive.
Screening COc1ccc(C(O)P(=O)(OCC(C)C)OCC(C)C)c(OC)c1 (stereo not drawn) returned PINK1 modulator inactive, MCF10A rerep inactive, KB-3-1 cytotox inactive, SW480 rerep inactive and KB-V1 MDR tox 16.4µM.
For Cc1ccc(NC(=O)COC(=O)c2ccc3ncsc3c2)c(C)c1 the results were PINK1 modulator inactive, KB-3-1 cytotox inactive and KB-V1 MDR tox inconclusive.
Cc1cccc(-c2noc(CNC(=O)c3ccoc3C)n2)c1 was read as PINK1 modulator inactive, MCF10A rerep 21µM, KB-3-1 cytotox inactive, SW480 rerep inactive and KB-V1 MDR tox inactive.
`Cc1ccc(C)c(OCc2cc(C(=O)N(C)Cc3nccn3C)no2)c1` gave PINK1 modulator inactive, MCF10A rerep inactive, KB-3-1 cytotox inactive, SW480 rerep inactive and KB-V1 MDR tox 13µM.
CCCOc1ccc([C@@H]2C3CN(C(=O)OCC)CC=C3C(C#N)=C(N)C2(C#N)C#N)cc1OC (stereo partly drawn) was read as PINK1 modulator inactive, MCF10A rerep inactive, KB-3-1 cytotox inactive, SW480 rerep inactive and KB-V1 MDR tox inactive.
Screening COc1cc(=O)n2c(c1C(=O)NCc1ccco1)CCN(Cc1ccc(F)cc1Cl)CC2 returned PINK1 modulator inactive.
`CC(C)(C)OC(=O)N1CCC(NC(=O)c2nc[nH]c2C(=O)N2CCN(c3ccccc3)CC2)CC1` gave PINK1 modulator inactive, MCF10A rerep inactive, KB-3-1 cytotox inactive, SW480 rerep inactive and KB-V1 MDR tox inactive.
COc1ccc(Nc2ncnc3c2cnn3C)c(OC)c1 was read as PINK1 modulator inactive.
For O=c1c(Cl)c(Cl)cnn1Cc1ccccc1Cl the results were PINK1 modulator inactive, MCF10A rerep 5.8µM, KB-3-1 cytotox inconclusive, SW480 rerep inconclusive and KB-V1 MDR tox inactive.
COc1cc(OC)cc(-c2c(-c3cccs3)c3cc(-c4ccc(OC)c(OC)c4)ccc3n2C)c1 was read as PINK1 modulator inactive, MCF10A rerep 16µM, KB-3-1 cytotox inactive, SW480 rerep inactive and KB-V1 MDR tox inactive.
Screening COc1ccc(CCNc2oc(-c3cccc4ccccc34)nc2P(=O)(OC)OC)cc1OC returned PINK1 modulator inactive, MCF10A rerep inconclusive, KB-3-1 cytotox inactive, SW480 rerep inconclusive and KB-V1 MDR tox 12µM.
For C=CCn1c(C)cc(C(=O)CSc2nnc(NC(C)C)s2)c1C the results were PINK1 modulator inactive, MCF10A rerep inconclusive, KB-3-1 cytotox inconclusive, SW480 rerep inactive[9.22 µM] and KB-V1 MDR tox inconclusive.
`O=C(NC1CCCc2ccccc21)C1CCN(S(=O)(=O)c2cccc(C(F)(F)F)c2)CC1` (stereo not drawn) gave PINK1 modulator inactive, MCF10A rerep inactive, KB-3-1 cytotox inactive, SW480 rerep inconclusive and KB-V1 MDR tox 23.1µM.
Screening Cc1ccc(C)c(C(=O)NC(C)CCc2ccccc2)c1 (stereo not drawn) returned PINK1 modulator inactive, MCF10A rerep inactive, KB-3-1 cytotox inactive, SW480 rerep inactive and KB-V1 MDR tox inactive.
`Cc1ccc(NC(=O)Cc2coc3c(C)c(C)ccc23)cc1Cl` gave PINK1 modulator inactive, KB-3-1 cytotox inactive and KB-V1 MDR tox inactive.
`Cn1ccc(C(=O)NCC2CCC3(CCN(Cc4cc(F)cc(F)c4)CC3)O2)n1` (stereo not drawn) gave PINK1 modulator inactive.
N#C/C(=C/c1cn(-c2ccccc2)nc1-c1cccc(OCc2ccccc2)c1)C(=O)NCCCn1ccnc1 was read as PINK1 modulator inactive, MCF10A rerep 13µM, KB-3-1 cytotox inactive, SW480 rerep inconclusive and KB-V1 MDR tox 9.2µM.
Screening CC(C)OC(=O)CSc1nnc(-c2cccnc2)n1Cc1ccccc1 returned PINK1 modulator inactive, MCF10A rerep inactive, KB-3-1 cytotox inactive, SW480 rerep inactive and KB-V1 MDR tox 20.6µM.
O=C(NC(=S)NC1CCCCC1)c1ccccc1[N+](=O)[O-] was read as PINK1 modulator inactive, MCF10A rerep inactive, KB-3-1 cytotox inactive, SW480 rerep inactive and KB-V1 MDR tox inconclusive.
Cc1cc(N2CCOCC2)ccc1/C=C\[N+](=O)[O-] was read as PINK1 modulator inactive, MCF10A rerep 18µM, KB-3-1 cytotox inactive, SW480 rerep 5.8µM and KB-V1 MDR tox inconclusive.
For Cc1ccc2nc(SCC(=O)N3CCC(C)CC3)nc(=O)n2c1 the results were PINK1 modulator inactive, MCF10A rerep inactive, KB-3-1 cytotox inactive, SW480 rerep inactive and KB-V1 MDR tox 18µM.
`CCc1ccc(OCC(=O)N(Cc2cccs2)c2ccc(Cl)cc2)cc1` gave PINK1 modulator inactive, KB-3-1 cytotox inactive and KB-V1 MDR tox inactive.
O=C(CSc1nnc2c3ccccc3c3ccccc3c2n1)Nc1ccccc1F was read as PINK1 modulator inconclusive, MCF10A rerep inactive, KB-3-1 cytotox inactive, SW480 rerep inactive and KB-V1 MDR tox 3.7µM.
Screening COC(=O)c1cc(S(=O)(=O)NCC2CCN(CCc3cccs3)CC2)c[nH]1 returned PINK1 modulator inactive, MCF10A rerep inactive, KB-3-1 cytotox inactive, SW480 rerep inconclusive and KB-V1 MDR tox inactive.
